Test results as given in PubChem BioAssay (NCI).
About 83,000 compounds went through this panel and 20% of them were active in at least one assay; those are over-represented in the sample as a whole.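 In brief: 96-well plates, 48 h treatment, single concentration, percent growth endpoint.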 Unmarked numbers belong to inactive results. Calls of active or inactive are those of the source. Rule for the calls: active = growth percent below 10; inactive = the rest.

Experiments:
Test in all cases: NCI-60 one-dose screen, 48 h (100 = growth as untreated, 0 = no growth, -100 = all killed)
SK-MEL-2 melanoma = settings: 10 µM unless noted
EKVX NSCLC = settings: 10 µM unless noted
SN12C renal = settings: 10 µM unless noted
UO-31 renal = settings: 10 µM unless noted
TK-10 renal = settings: 10 µM unless noted
ACHN renal = settings: 10 µM unless noted
CAKI-1 renal = settings: 10 µM unless noted
A498 renal = settings: 10 µM
HL-60(TB) leukemia = settings: 10 µM unless noted
CCRF-CEM leukemia = settings: 10 µM unless noted

Compound | growth (SK-MEL-2 melanoma) | growth (EKVX NSCLC) | growth (SN12C renal) | growth (UO-31 renal) | growth (TK-10 renal) | growth (ACHN renal) | growth (CAKI-1 renal) | growth (A498 renal) | growth (HL-60(TB) leukemia) | growth (CCRF-CEM leukemia)
CC1=C2[C@@H](CC1)[C@]1(C)O[C@@](C(C)C)(C[C@H]1O)[C@H]2OC(=O)C1CC1c1ccccc1 (stereo not given in full) | 87.7% | 88% | 91.7% | 74.7% | 104% | 84.2% | 79.5% | 72.7% | 80.5% | 74.9%
C/C(Cc1ccc(Cl)cc1)=C(\c1ccc(OCCN2CCOCC2)cc1)c1ccc(OC(=O)Cc2ccccc2)cc1 | 84.9% | 93.3% | 93.8% | 67.5% | 86.7% | 104% | 71.6% | 98.6% | 100% | 98.9%
CC(=O)O[C@H]1C(=O)[C@@]2(C)[C@H]([C@H](OC(=O)c3ccccc3)[C@]3(O)C[C@H](OC(=O)[C@H](OC(=O)OC[C@H]4COC(C)(C)O4)[C@@H](NC(=O)c4ccccc4)c4ccccc4)C(C)=C1C3(C)C)[C@]1(OC(C)=O)CO[C@@H]1C[C@@H]2O | 14.3% | 27.1% | 22.5% | 33.8% | 25.6% | 34.5% | 20.7% | 21.1% | 3.13% (active) | 17%
CN1C(=O)C(=Cc2cn(Cc3ccccc3)c3ccccc23)C(=O)N(C)C1=O | 81.5% | 82.1% | 103% | 54.3% | 4.63% (active) | 84.5% | 60.4% | -83.1% (active) | 64.4% | 92%
CCCCCCCOC(C(=O)OCCN(CC)CC)(c1ccccc1)c1ccccc1 | 103% | 76.1% | 93.6% | 69% | 77.8% | 92.3% | 65.4% | 82.4% | 79.1% | 82.5%
C[C@@]12CC[C@@H](O)C[C@@H]1CC[C@H]1[C@H]2CC[C@@]2(C)[C@H](c3ccc(=O)oc3)CC[C@@]12O | -29.7% (active) | -86.4% (active) | -24.9% (active) | -96.2% (active) | -81.4% (active) | -90% (active) | -83.5% (active) | -29.9% (active) | -30.6% (active) | -9% (active)
C/C(=C\c1ccn(-c2ccc(N)cc2C(F)(F)F)n1)[C@@H]1C[C@@H]2O[C@]2(C)CCC[C@H](C)[C@H](O)[C@@H](C)C(=O)C(C)(C)[C@@H](O)CC(=O)O1 | 18.1% | 33.7% | 22.6% | 38.2% | 39.8% | 50% | 31.4% | -4.95% (active) | -0.118% (active) | 16.3%
CN1CCCCC1C(C)(O)c1ccccc1 (stereo not given) | 106% | 96.3% | 102% | 92.5% | 94.9% | 108% | 96.4% | 101% | 114% | 112%
CC[C@H](C)[C@H](NC(=O)c1cccn1C)C(=O)N(C)[C@H](C[C@@H](OC(C)=O)c1nc(C(=O)N[C@@H](Cc2ccccc2)C[C@H](C)C(=O)OC)cs1)C(C)C | 20.4% | 54.3% | 24.2% | 38.9% | 27.5% | 30% | 25.1% | -2.8% (active) | -36.7% (active) | 18.7%
COc1cc2c(=O)n(C3CCCCCCC3)c3c4cc[nH]c4ncc3c2cc1OC | 78.7% | 71.6% | 49.8% | 22.5% | 30.8% | 40.9% | 54.6% | 4.93% (active) | 57.6% | 44.9%
NC(=S)c1cn(C2OC(CO)C(O)C2O)c2ncnc(N)c12 (stereo not given) | -58.1% (active) | -4.9% (active) | -10.5% (active) | -9.32% (active) | -29.5% (active) | -6.08% (active) | -36.6% (active) | -32.5% (active) | -72.9% (active) | -40.6% (active)
CC1(C)CN1P(=O)(N1CC1(C)C)N1CC1(C)C (stereo not given) | 115% | 124% | 109% | 85% | 118% | 112% | 110% | 102% | 90% | 106%
CC[C@H](C)[C@H](NC(=O)[C@H]1CCCCN1C)C(=O)N(C)[C@H](C[C@@H](OC(C)=O)c1cccc(C(=O)N[C@@H](Cc2ccccc2)C[C@H](C)C(=O)O)n1)C(C)C | 36.3% | 59.6% | 28.1% | 44.7% | 29% | 32.3% | 13.7% | -2.46% (active) | -40% (active) | 16.8%
O=C(CC1(O)C(=O)N(Cc2ccccc2)c2ccc(F)cc21)c1ccc(C(=O)NCC2CCC3(CC2)OOC2(CCCCC2)OO3)cc1 (stereo not given) | -12.9% (active) | -68.5% (active) | -59.5% (active) | -76.3% (active) | -93.6% (active) | -80.7% (active) | -87.1% (active) | -88.5% (active) | -57.5% (active) | -36.9% (active)
COc1cc2c(cc1OCCCCCn1c(-c3ccco3)nc3ccccc31)N=C[C@@H]1CCCN1C2=O | -43.9% (active) | 22.7% | 15.8% | -23.9% (active) | -1.37% (active) | 10.2% | 12% | -39.6% (active) | -27.4% (active) | 29.8%
CC(=O)OC1C(OC/C2=C/C3[C@@H](C(C)C)CC=C(C)[C@@H]3CC(OC(=O)/C=C/c3cn(C)cn3)[C@]3(C)C=C[C@@]2(O)O3)OCC(O)C1O (stereo not given in full) | 45.6% | 33.9% | 44.2% | 40.4% | 32.3% | 45% | 37% | 13.2% | -3.65% (active) | 22.5%
CC1=C(CNO)C2=C(C)C3(CC3)[C@@](C)(O)C(=O)C2=C1 | -44.4% (active) | 9.85% (active) | 18.7% | -57.7% (active) | -0.334% (active) | -48.3% (active) | -9.31% (active) | -70.9% (active) | 8.14% (active) | 73.9%
Oc1c(CCl)cc(Cl)cc1CCl | 105% | 104% | 122% | 86.4% | 106% | 106% | 104% | 119% | 103% | 108%
O=C(CCCCCCC(=O)Nc1ccc(N(CCCl)CCCl)cc1)NO | 49.5% | 76.7% | 18.8% | 62% | 38.5% | 16.7% | 23% | 54.1% | 18.4% | 19.4%
C1CCC2(CC1)OOCNCOO2 | 102% | 99% | 110% | 93.6% | 91.3% | 110% | 93.1% | 97.4% | 71.7% | 99.5%
COC1CC2c3ccccc3C1C(C)=[N+]2C (stereo not given) | 91.8% | 97.4% | 94.1% | 94% | 98.8% | 99.3% | 69.3% | 80.8% | 113% | 76.7%
C=CCc1cc2c(cc1OCC)OCO2 | 104% | 91.1% | 98.8% | 95.4% | 92% | 111% | 102% | 91.3% | 98.1% | 106%
COC(C(=O)[C@@H](O)[C@@H](C)O)[C@@H]1Cc2cc3cc(O[C@H]4C[C@@H](O[C@H]5C[C@@H](O)[C@H](O)C(C)O5)[C@H](O)C(C)O4)c(C)c(O)c3c(O)c2C(=O)[C@H]1O[C@H]1C[C@@H](O[C@H]2C[C@@H](O[C@H]3C[C@@H](O)[C@@H](O)C(C)O3)[C@@H](O)C(C)O2)[C@H](O)C(C)O1 (stereo not given in full) | -61.3% (active) | 24.4% | 7.47% (active) | -3.24% (active) | 12.1% | 0.535% (active) | 12.6% | -39.9% (active) | 30.5% | 29.4%
